# Screening results as filed in PubChem.
# Cycloheximide cs – counter-screen for Shiga toxin inhibitors: cycloheximide protein synthesis inhibition; cell reporter, cycloheximide protein synthesis inhibition counterscreen; AID 2314; max response, %; 300,000 compounds, 12% hits; in the data active = max response mostly above about 13%, no sharp cut-off; inactive = mostly below about 14%; note: read at 38.3 µM for the half of the compounds with a filed dose; 0% is about no effect
# FMDV antiviral – foot and mouth disease virus antiviral activity | FMDV antiviral cell-based qHTS | 410,000 compounds, 1.2% hits | Potency, µM (series often up to 57.9 µM), for the others: top-dose activity change, negative = inhibition, hits mostly inhibitors | AID 1159524; calls by dose curve; tested in HEK293T cells; note: read-out not given here; potency is the fitted concentration of half-maximal effect; % is set by controls: 0 for no effect and ±100 for the full control effect; nearly all actives have a fitted effect of over 45% in size
# LASV entry inh – inhibitors of Lassa virus binding or cell entry | Lassa virus pseudotype entry inhibition, cell reporter | Potency, µM (top dose mostly 37.9 µM), inactives show top-dose activity change, negative = inhibition, most hits filed as inhibitors | 300,000 compounds, 1.2% hits; calls by dose curve; tested in HEK293 cells; note: potency is the fitted concentration of half-maximal effect; % is set by controls: 0 for no effect and ±100 for the full control effect; nearly all actives have a fitted effect of over 50% in size
# Marburg entry inh – blocks Marburg virus binding to or entry into cells; Marburg virus pseudotyped entry inhibition, cell reporter; Potency, µM (series often up to 37.8 µM), for inactives: at the highest dose activity change, negative = inhibition, most hits filed as inhibitors; 300,000 compounds, 1.8% hits; AID 540276; calls by dose curve; tested in HEK293 cells; note: potency is the fitted concentration of half-maximal effect; % is set by controls: 0 for no effect and ±100 for the full control effect
# HCV inhibitor – inhibitors of hepatitis C virus infection; AID 651820; 340,000 compounds, 3.4% hits; Huh7.5.1 HCVcc-Cre infection, luciferase reporter, 44 h; Potency, µM (series often up to 41.8 µM), without a hit: at the highest dose activity change, negative = inhibition, usual class: inhibitors; active = well fitted inhibition curve with a large enough effect; inconclusive = small, poorly fitted or top-dose-only effect, or another doubt; inactive = no such curve, though single readings can be large or run the other way; note: potency is the fitted concentration of half-maximal effect; % is set by controls: 0 for no effect and ±100 for the full control effect
#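 Seed cells (1,000/well) for 4 h; treat with compound and infect with HCVcc-Cre, moi about 0.5. Incubate 44 h, then detect luciferase activity.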
# Shiga toxin inh – inhibitors of Shiga toxin in Vero cells | Vero cells, Shiga toxin protein synthesis inhibition reporter | inhibition, % at 38.7 µM | 290,000 compounds, 9.2% hits | AID 2315; in the data active = inhibition mostly above about 28%, no sharp cut-off; inactive = mostly below about 43%; note: 0% is about no effect
# Starred values were filed as active, the others as inactive; u = inconclusive; x = no result given; [ ] = remark or other dose. An excerpt weighted towards active compounds, which were near 13% of everything screened.
SMILES,Cycloheximide cs,FMDV antiviral,LASV entry inh,Marburg entry inh,HCV inhibitor,Shiga toxin inh
COc1ccc(C(CNC(=O)c2cccc(NS(=O)(=O)c3ccccc3)c2)N2CCCC2)cc1 (stereo unspecified),x,-5%,x,x,-22%,x
CC(=O)Nc1cccc(NC(=O)C(=O)c2cn(CC(=O)N3CCCCC3)c3ccccc23)c1,45*,14%,u,u,-4%,85*
O=C(NCCc1c[nH]c2ccccc12)c1cnccn1,23,18%,-4%[46.1 µM],u,2%,38*
Cc1cc2nc(/C=C/c3cccnc3)[nH]c2cc1C,31*,50%,x,x,-7%,40*
N#C/C(=C\c1ccc(OCc2ccccc2)cc1)C(N)=O,24*,17%,9%,14%[46.1 µM],10%,90*
COc1ccc(NC(=O)N2CCCc3ccccc32)cc1OC,16*,-5%,x,x,13%,55
Cc1cnc(C(=O)N2CCN(S(=O)(=O)c3ccc(F)c(F)c3F)CC2)cn1,x,-14%,x,x,13%,x
CCCn1nnc(NC(=O)c2ccc(Br)cc2)n1,45*,68%,-1%,3%,14%,99*
Cc1ccnc2nc(C(=O)Nc3nccs3)nn12,22*,44%,5%,10%,1%,29
COc1ccc(/C=N/N2C(=N)SCC2=O)cc1,14*,0%,u,u,3%,29
Cc1ccc(C(=O)N2CCN(Cc3ccc4c(c3)OCO4)CC2)c(Cl)c1,1,u,-23%[46.1 µM],u,11µM*,-1
Nc1ccc(-n2nnnc2-c2ccco2)cc1,-1,13%,17%,25%,6%,-10
COC(=O)c1ccc(NC(=O)c2cccc(NC(=O)c3ccccc3)c2)cc1,-1,10%,x,x,-28%,52
COc1ccccc1OCCOCCOc1ccc(C)cc1Br,1,-10%,18%,-3%,-18%,-6
Cc1ncc(CN2CCC(N3CCC(C(=O)N4CCCC4)CC3)CC2)s1,11,-15%,-4%,4%,-10%,20
COc1cccc(NC(=O)CN(Cc2ccccc2)S(=O)(=O)c2ccc3nc(C)sc3c2)c1,x,-15%,-1%[46.1 µM],x,x,x
O=C(CSc1nnc(-c2ccncc2)o1)Nc1ccccc1C(F)(F)F,-1,-7%,1%,-3%,23%,-8
CCCn1c(C)cc(C(=O)CN2C(=O)c3cccc(N)c3C2=O)c1C,17*,30%,u,0%,-16%,14
CCC(C)NC(=O)Cn1c(=O)n(-c2ccc(C)cc2)c(=O)c2ccccc21 (stereo unspecified),x,-1%,u,11%[46.1 µM],x,x
CN1CCNC(=O)C1CC(=O)NCCc1ccccc1F (stereo unspecified),-2,-5%,13%[46.1 µM],-24%[46.1 µM],8%,13
Cc1nc(NC(=O)c2ccc(-c3cc4ccccc4oc3=O)cc2)ccc1Br,6,7%,15%,-4%,14%,-2
CC1(C)CC(=O)C(C=NCCN2CCN(CCc3ccccc3)CC2)=C(O)C1,-1,-16%,-9%,u,11µM*,-2
Cc1cc(C)nc(N/N=C/c2cn[nH]c2-c2ccccc2)n1,2,-10%,-2%[46.1 µM],-27%[46.1 µM],8%,-3
CN(C)c1ccc(S(=O)(=O)NCC(=O)OCC(=O)NC(=O)C2CCCCC2)cc1[N+](=O)[O-],x,1%,x,x,10%,x
Cc1nn2c(N)c(-c3ccccc3)cnc2c1-c1ccc(Cl)cc1,38*,64%,u,u,u,112*
Cn1ccnc1SCC(=O)Nc1cccc(C#N)c1,x,9%,x,x,-4%,x
O=c1c2ccccc2nc(SCc2cn3ccsc3n2)n1-c1ccccc1F,30*,u,u,u,u,41*
Cc1ccc(OC(=O)c2ccccc2)cc1C,x,45%,u,17%,11%,x
